Experiments:
Details in all cases: concentration: 1 μM, replicates: in singlicate; n = 1
[1] = tested on: LTK
[2] = tested on: LYN
[3] = tested on: T1, LZK
T1 construct: gene MAP3K13

[4] = tested on: MAK
[5] = tested on: MAP3K15
[6] = tested on: MAP3K1
[7] = tested on: MAP3K2
[8] = tested on: MAP3K3
[9] = tested on: MAP3K4
[10] = tested on: MAP4K2
[11] = tested on: MAP4K3
[12] = tested on: MAP4K4
[13] = tested on: MAP4K5
[14] = tested on: MAPKAPK2
[15] = tested on: MAPKAPK5
[16] = tested on: MARK1
[17] = tested on: MARK2
[18] = tested on: MARK3
[19] = tested on: MARK4
[20] = tested on: MAST1

Measured: %Inh
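Note: KINOMEscan kinase panel screen.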

CNc1ncnc2[nH]ncc12 [SKF-18355]
0%: [1] | [2] | [5] | [8] | [9] | [10] | [11] | [12] | [13] | [14] | [15]
35%: [18]
2%: [4] | [6]
27%: [3]
14%: [7] | [17]
59%: [19]
70%: [20]
23%: [16]

CN1c2ccc(CNc3ccc(F)cc3)cc2-c2c(cnn2C)S1(=O)=O
3%: [2] | [4] | [16]
12%: [9]
0%: [1] | [3] | [5] | [6] | [10] | [12] | [13] | [14] | [15] | [17] | [18] | [20]
11%: [7] | [19]
25%: [8]
8%: [11]

Nc1nc(-c2ccc3c(N)n[nH]c3c2)cc(N2CCCC2)n1 [GSK2227430]
0%: [1] | [2] | [3] | [5] | [6] | [7] | [8] | [9] | [10] | [11] | [12] | [13] | [14] | [15] | [16] | [17] | [18] | [20]
27%: [4]
6%: [19]

Fc1ccc(-c2nn3c(OCC(F)(F)F)cccc3c2-c2ccncc2)cc1 [GW514784]
0%: [1] | [2] | [5] | [6] | [7] | [8] | [9] | [10] | [11] | [12] | [13] | [14] | [15] | [16] | [17] | [18] | [19]
48%: [20]
37%: [3]
31%: [4]

CN1c2ccc(NCc3ccc(F)cc3)cc2-c2c(cnn2C)S1(=O)=O
13%: [19]
11%: [9] | [20]
0%: [1] | [2] | [3] | [4] | [5] | [6] | [7] | [10] | [12] | [14] | [15] | [16] | [17] | [18]
5%: [8]
1%: [11]
12%: [13]

COc1ccc(Nc2nccc(N3CCC(NC(=O)Nc4cccc(C(C)=O)c4)C3)n2)cc1 (stereo not shown) [GSK1379731]
14%: [6]
19%: [9]
0%: [1] | [2] | [3] | [5] | [8] | [10] | [11] | [13] | [14] | [15] | [16] | [17] | [18] | [20]
8%: [12]
29%: [4]
4%: [7]
10%: [19]

Fc1ccc(-c2ncn(CCCN3CCOCC3)c2-c2cccnc2)cc1 [SB-211743]
7%: [6]
4%: [13]
16%: [19]
3%: [16]
18%: [1]
15%: [4]
0%: [2] | [3] | [5] | [8] | [9] | [10] | [12] | [14] | [15] | [18] | [20]
28%: [7]
5%: [17]
11%: [11]

c1ccc(-c2cc(-c3c[nH]nc3-c3ccccn3)ccn2)cc1 [GW576604]
10%: [3]
19%: [1]
13%: [20]
22%: [12]
0%: [2] | [4] | [5] | [6] | [7] | [8] | [9] | [10] | [11] | [13] | [15] | [16] | [17] | [18] | [19]
6%: [14]

Source: PMC5540273 (PLoS ONE, 2017)
